From PubChem BioAssay (NCI)
Compounds without any hit were thinned out: in the full panel of roughly 83,000, 20% have a hit.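 Activity criterion: percent growth below 10, measured after cells in 96-well plates were exposed to a single compound concentration for 48 hours.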 Values without a mark were called inactive. Activity calls are given as the source filed them.

The molecules below were run on MDA-MB-468 breast (assay: NCI-60 one-dose screen, 48 h (100 = growth as untreated, 0 = no growth, -100 = all killed)). Conditions: 10 µM unless noted.

SMILES	growth
CCN1C/C(=N\S(=O)(=O)c2ccccc2)N(CC)C1=S	97.7%
O=C(Nc1ccc(OS(=O)(=O)Cc2ccccc2)cc1)C12CC3CC(CC(C3)C1)C2	66.6%
CN1CCN(CC#CCn2c3c(c4ccccc42)C[C@]2(C)[C@H]4CC=C5[C@@H]6CC(C)(C)CC[C@]6(C(=O)N6CCOCC6)CC[C@@]5(C)[C@]4(C)CC[C@H]2C3(C)C)CC1	79.4%
CN(C)C(=O)OCc1nc2c(N3CCOCC3)nc(-c3ccccc3)nc2n1C	-61.1% (active)
CCCC(C)OCC(=O)O (stereo not given)	92.1%
COC(=O)C(C)NC1=C(Cl)C(=O)C(NC(C)C(=O)OC)=C(Cl)C1=O (stereo not given)	63.6%
C=C1C(=O)O[C@H]2[C@H]1CC/C(C=Nc1c(N)cc(C(F)(F)F)cc1Br)=C\CC[C@@]1(C)O[C@@H]21	-16.6% (active)
Clc1nc(Cl)c2ncn(CC3(Cn4cnc5c(Cl)nc(Cl)nc54)COC3)c2n1	-60.7% (active)
CC(C)(C)NCCC(O)c1cc2c(Cl)cc(Cl)cc2c2cc(C(F)(F)F)ccc12 (stereo not given)	-85.7% (active)
COc1ccc(/C=C/C(=O)c2ccc(O)c(CN3CCN(c4cc5c(cc4F)c(=O)c(C(=O)O)cn5C4CC4)CC3)c2)cc1	3.04% (active)
C=C1CCC2C3(C)COC(c4ccc(OC)cc4Br)OC3CCC2(C)C1/C=C/C1=CCOC1=O (stereo not given)	54.3%
CCc1cccc(-c2ccccc2)c1	106%
CCOC(=O)c1cc(C(=O)c2ccc(OC)c(OC)c2)n2ccncc12	99.5%
Cn1cc(-c2nc(-c3c[nH]c4ncccc34)cs2)c2cc(F)ccc21	-22.6% (active)
CCN(CC)CCO/N=C1\CC(c2ccc(OC)c(OC)c2)Oc2ccccc21 (stereo not given)	80.1%
O=C(Nc1ccc(OCc2nnc(-c3ccc(Cl)cc3)o2)c(F)c1)Nc1ccc(Cl)c(C(F)(F)F)c1	-24.8% (active)
c1cnc2nc3c(cc2c1)oc1ccccc13	81%
CC/C(=C(\CC)c1ccc(OCCN(CC)CC)cc1)c1ccc(OCCN(CC)CC)cc1	0.372% (active)
COc1ccc(-c2ccc(-c3ccc(C(=N)N)cn3)s2)cc1Cl	-68.5% (active)
C=C(C)[C@@H]1CC[C@]2(COC(=O)c3ccccc3C(=O)O)CC[C@]3(C)[C@H](CC[C@@H]4[C@@]5(C)CC[C@H](OC(=O)c6ccccc6C(=O)O)C(C)(C)[C@@H]5CC[C@]43C)[C@@H]12	-22.5% [100 µM] (active)

SMILES	growth
CCO/C=N/C1=C(C#N)C(c2ccc(Cl)cc2)c2sc3c(CC)cccc3c2O1 (stereo not given)	-33.4% (active)
O=C(O)c1c(=O)cccc2ssc12	-50.5% (active)
CC(=O)Nc1nc(N)nc(NC(C)=O)c1N=O	118%
Cn1c2ccccc2c2nnc(NCCCCO)nc21	95.8%
Nc1c(C(=O)Nc2cccc3ccccc23)sc2nc3c(cc12)CCCC3	35%
COc1ccc(/C(N)=N/C(N)=N/c2nc3ccccc3s2)cc1	24.3%
COc1ccc(S(=O)(=O)N(Cc2ccc3c(n2)C=CC(C)(C)O3)C2CCC2)cc1OC	-8.27% (active)
CC1=C([Se]CC(OC(=O)[C@@H](CSSC(C)(C)C)NC(=O)C(C)(C)C)C(=O)NCCCCCC(=O)OCc2ccccc2)C(=O)c2ccccc2C1=O (stereo not given in full)	-21.9% (active)
C/C(Cc1ccc(Cl)cc1)=C(\c1ccc(OCCN2CCCCCC2)cc1)c1ccc(OC(=O)c2ccccc2)cc1	48.1%
Cc1cc2cc3cc(C)c(N(C)C)cc3nc2cc1N(C)C	23.9%
N=C(N)c1ccc(-c2ccc(-c3ccco3)o2)cc1	22.9%
CC1(C)N=C(N)N=C(N)N1c1ccc(CCCCc2ccccc2)c(Cl)c1	-20.8% (active)
O=C(NNc1nc(N2CCCC2)nc(N2CCCC2)n1)c1ccccc1	112%
C=C1C(=O)O[C@H]2[C@H]1CC/C(COC(=O)CCCC(=O)OC/C1=C/CC[C@@]3(C)O[C@H]3[C@H]3OC(=O)C(=C)[C@@H]3CC1)=C\CC[C@@]1(C)O[C@@H]21	-19.1% (active)
COC(=O)/C=C1/SC(=Nc2ccc([N+](=O)[O-])cc2)N(CCc2c[nH]c3ccccc23)C1=O	86%
COc1ccc(SC2c3ccc(C)cc3Oc3nc(N)c(C#N)c(N)c32)cc1 (stereo not given)	-51% (active)
CC(=O)O[C@H]1CC[C@]2(C)[C@H]3CC[C@@H]4[C@H]5[C@H](C(C)C)CC[C@]5(C(=O)OCC(CO)(CO)N=C(N)N)CC[C@@]4(C)[C@]3(C)CC[C@H]2C1(C)C	-25.5% (active)
C=C1C(=O)O[C@H]2[C@H]1CC/C(COC(=O)Nc1nc3ccccc3[nH]1)=C\CC[C@@]1(C)O[C@@H]21	36.9%
COc1ccc(CN2c3ccccc3Sc3ccccc32)cc1O	9.33% (active)
O=C(Cc1nc2ccc([N+](=O)[O-])cc2nc1CC(=O)c1cccnc1)c1cccnc1	75.7%
